Experimental data taken from PubChem BioAssay (Tox21).
The source made the active and inactive calls. A call without a number means that no potency is given here. Calls come from the whole dose curve.

Molecular target: Gonadotropin-releasing hormone receptor (Homo sapiens) (UniProt P30968)
Experiment: Human gonadotropin-releasing hormone receptor (GnRHR) small molecule agonists, calcium flux assay in GnRHR-HEK293 cells (AID 1920063); note: nearly all actives have a fitted effect of over 35% in size
Summary of the method: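 Tox21-format agonist screen using human GnRHR-expressing HEK293 cells and a fluorescent calcium dye; kinetic 3-min fluorescence reading after compound addition, 15-point concentration series run in triplicate.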

Chain of Gonadotropin-releasing hormone receptor (Homo sapiens) (P30968 whole entry, looked up): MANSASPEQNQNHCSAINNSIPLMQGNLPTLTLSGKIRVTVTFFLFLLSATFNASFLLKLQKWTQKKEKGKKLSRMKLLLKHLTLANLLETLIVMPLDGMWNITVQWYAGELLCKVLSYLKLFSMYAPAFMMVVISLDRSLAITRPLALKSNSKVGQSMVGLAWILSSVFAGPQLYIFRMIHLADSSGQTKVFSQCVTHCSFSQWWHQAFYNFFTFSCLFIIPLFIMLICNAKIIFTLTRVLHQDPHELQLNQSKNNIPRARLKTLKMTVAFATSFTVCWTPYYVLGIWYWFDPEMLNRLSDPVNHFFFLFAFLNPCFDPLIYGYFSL

COc1cccc(O)c1
Potency: inactive

C=CC(OCC)OCC
Potency: inactive

CCN1CC(CCN2CCOCC2)C(c2ccccc2)(c2ccccc2)C1=O (stereo unspecified)
Potency: inactive

CC(C)(C)C(=O)NCCCC(=O)O
Potency: inactive

CC(C)(O)CCC(C)(C)O
Potency: inactive

Cc1ccc2cccnc2c1
Potency: inactive

OC[C@@H](O)C(O)[C@@H](O)CO (stereo partly specified)
Potency: inactive

CCCCCCCCCCCC[N+](C)(C)CC(=O)[O-]
Potency: inactive

CCCCCN(CCCOC)C(=O)C(CCC(=O)O)NC(=O)c1ccc(Cl)c(Cl)c1 (stereo unspecified)
Potency: inactive

NC(=O)C(=O)N/N=C/c1ccc([N+](=O)[O-])o1
Potency: inactive

O=C(O)c1cc(Cl)cc(Cl)c1O
Potency: inactive

CN(C)c1ccc(C(c2ccccc2)c2ccc(N(C)C)cc2)cc1
Potency: inactive

C/C=C(/C(=C/C)c1ccc(O)cc1)c1ccc(O)cc1
Potency: inactive

Cc1cc(F)ccc1-c1cc(N2CC[C@@H](O)[C@H]2CO)ncc1N(C)C(=O)C(C)(C)c1cc(C(F)(F)F)cc(C(F)(F)F)c1
Potency: inactive

C[C@H]1NCc2cc(-c3ccc4c(=O)c(C(=O)O)cn(C5CC5)c4c3OC(F)F)ccc21
activity change: -2.08% [at 11.8 µM, stronger effect = higher value] (inactive)

C[C@H](CCC(=O)NCC(=O)O)[C@H]1CC[C@H]2[C@@H]3[C@H](O)C[C@@H]4C[C@H](O)CC[C@]4(C)[C@H]3C[C@H](O)[C@]12C
Potency: inactive

CC/C=C\CCCCO
Potency: inactive

CCN1CCN(c2cc(-c3ccc(F)cc3)c3c(n2)CCCCCC3)CC1
activity change: 17.8% [at 11.8 µM, stronger effect = higher value] (inactive)

CCc1cccc(CC)c1NC(=O)CN(CC(=O)O)CC(=O)O
Potency: inactive

OCCC(O)CO (stereo unspecified)
Potency: inactive

CC1COc2c(N3CCN(C)CC3)c(F)cc3c(=O)c(C(=O)O)cn1c23 (stereo unspecified)
Potency: inactive

COc1c(N2CCNC(C)C2)c(F)cc2c(=O)c(C(=O)O)cn(C3CC3)c12 (stereo unspecified)
Potency: inactive

O=C1CCCCO1
Potency: inactive

O=C(NCCO[N+](=O)[O-])c1cccnc1
Potency: inactive

O=C(O)CCSCCC(=O)O
Potency: inactive

C/C=C(\C)C#N
Potency: inactive
